Measured values: PubChem BioAssay
Unmarked numbers belong to inactive results. Activity calls are given as the source filed them. Rule as the data show it, unless noted: active = inhibition above about 33%; inactive = the rest.

Columns and labels:
[1] = StAR promoter reporter inhibitors, counter-screen for LRH-1 inverse agonist project, cell-based, luminescence, high throughput (AID 651611; in the data active = inhibition above about 28%); conditions: StAR promoter luciferase reporter counterscreen, at 3.6 µM, active compounds read high
[2] = target: Nuclear receptor subfamily 5 group A member 2 (Homo sapiens) (UniProt O00482); experiment: NR5A2 activity suppression in reporter cells – cell-based, luminescence, confirmation (AID 651613; in the data active = inhibition above about 42%;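 also: HEK293T cells co-transfected with LRH-1 and StAR promoter luciferase reporter; 0% = vehicle wells and 100% = parental cells lacking receptor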); conditions: cell-based LRH-1 luciferase reporter, inverse agonism; at 3.6 µM; active compounds read high
Sequence of Nuclear receptor subfamily 5 group A member 2 (Homo sapiens) (O00482 whole entry, looked up): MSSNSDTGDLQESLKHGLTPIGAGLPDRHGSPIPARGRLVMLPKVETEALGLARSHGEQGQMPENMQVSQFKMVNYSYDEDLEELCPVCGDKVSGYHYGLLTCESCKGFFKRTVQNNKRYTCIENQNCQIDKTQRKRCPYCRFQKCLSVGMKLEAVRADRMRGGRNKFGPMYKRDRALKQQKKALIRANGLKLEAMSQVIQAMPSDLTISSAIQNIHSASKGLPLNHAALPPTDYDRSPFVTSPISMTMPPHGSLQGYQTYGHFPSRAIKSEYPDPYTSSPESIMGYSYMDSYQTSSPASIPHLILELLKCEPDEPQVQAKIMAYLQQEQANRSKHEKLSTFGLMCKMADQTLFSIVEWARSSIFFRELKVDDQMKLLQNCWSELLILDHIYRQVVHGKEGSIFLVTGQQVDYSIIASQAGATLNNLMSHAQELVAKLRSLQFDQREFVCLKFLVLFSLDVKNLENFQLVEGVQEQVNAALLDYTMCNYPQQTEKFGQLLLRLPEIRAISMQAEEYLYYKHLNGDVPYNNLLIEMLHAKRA

[3] = target: Steroidogenic factor 1 (Homo sapiens) (UniProt Q13285); experiment: inverse agonism at SF1 nuclear receptor – cell-based, luminescence, high throughput, counter-screen for LRH-1 inverse agonist project (AID 651614; in the data active = inhibition above about 44%;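 also: cells cotransfected with StAR promoter reporter and SF1 expression vector; 0% = vehicle on cells with receptor and 100% = vehicle on cells lacking receptor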); conditions: cell-based SF1 luciferase reporter, at 3.6 µM, active compounds read high
Sequence of Steroidogenic factor 1 (Homo sapiens) (Q13285 whole entry, looked up, the tested form may be a part): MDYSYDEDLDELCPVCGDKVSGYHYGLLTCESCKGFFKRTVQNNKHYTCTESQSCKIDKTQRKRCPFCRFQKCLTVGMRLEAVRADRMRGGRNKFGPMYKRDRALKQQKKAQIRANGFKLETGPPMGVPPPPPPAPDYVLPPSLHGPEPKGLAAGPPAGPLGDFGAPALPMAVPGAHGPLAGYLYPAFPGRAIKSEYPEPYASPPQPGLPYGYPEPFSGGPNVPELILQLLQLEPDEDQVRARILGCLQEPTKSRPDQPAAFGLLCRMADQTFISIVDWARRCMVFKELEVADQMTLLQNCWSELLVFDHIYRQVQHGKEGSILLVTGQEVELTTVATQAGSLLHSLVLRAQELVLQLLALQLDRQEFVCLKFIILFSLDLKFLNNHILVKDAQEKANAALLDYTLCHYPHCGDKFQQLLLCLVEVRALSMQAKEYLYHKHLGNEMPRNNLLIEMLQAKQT

[4] = compounds suppressing VP16-driven luciferase signal – cell-based, luminescence, high throughput, counter-screen for LRH-1 inverse agonist project (AID 651615); conditions: Gal4-VP16 luciferase reporter cells, at 3.6 µM, active compounds read high

Clc1ccc(Cn2ncc3c(NCc4ccccc4)ncnc32)cc1
inhibition [1]: 43.3% (active) | inhibition [2]: 59.4% (active) | inhibition [3]: 51.4% (active) | inhibition [4]: 14.4%

COc1ccc(CCNC(=O)COC(=O)C23CC4CC(CC(C4)C2)C3)cc1
inhibition [1]: 17.5% | inhibition [2]: 57% (active) | inhibition [3]: 48.7% (active) | inhibition [4]: 1.82%

COC(=O)c1cc2c(-c3ccccc3)cc3ccccn3c-2c1C(=O)OC
inhibition [1]: 11.5% | inhibition [2]: 62.3% (active) | inhibition [3]: 54.5% (active) | inhibition [4]: 0.7%

CC1SC(C)C(=O)N(CC(=O)Nc2ccc3c(c2)OCO3)C1=O (stereo not given)
inhibition [1]: 8.81% | inhibition [2]: 49.1% (active) | inhibition [3]: 36.9% | inhibition [4]: -7.59%

CCOC(=O)C(C)Oc1cccc2c(=O)n(CC(=O)Nc3ccc4c(c3)OCCO4)ccc12 (stereo not given)
inhibition [1]: 5.33% | inhibition [2]: 58.5% (active) | inhibition [3]: 51.7% (active) | inhibition [4]: -1.21%

COc1ccc(-c2cnc3c(NC=O)cc(-c4ccc(S(C)(=O)=O)cc4)cn23)cc1OC
inhibition [1]: -4.42% | inhibition [2]: 63% (active) | inhibition [3]: 58.1% (active) | inhibition [4]: 30.2%

CC(=O)Nc1ccc(NC(=O)COC(=O)c2ccc([N+](=O)[O-])o2)cc1
inhibition [1]: 12.7% | inhibition [2]: 60.1% (active) | inhibition [3]: 51.9% (active) | inhibition [4]: -5.51%

O=C(CN1C(=O)CCC1=O)Nc1ccc(Br)cc1
inhibition [1]: 15.1% | inhibition [2]: 60.2% (active) | inhibition [3]: 52.2% (active) | inhibition [4]: -3.7%

COc1ccccc1Nc1nc(NCCCCO)nc(N2CCCC2)n1
inhibition [1]: 10.5% | inhibition [2]: 30.2% | inhibition [3]: 38.3% | inhibition [4]: 5.34%

COCCn1c(SCC(=O)Nc2ccc(C(N)=O)cc2)nc2c([nH]c3ccccc32)c1=O
inhibition [1]: 24.6% | inhibition [2]: 64.9% (active) | inhibition [3]: 61.7% (active) | inhibition [4]: -64%

COc1ccc(NS(=O)(=O)c2ccc(-c3coc(C)n3)cc2)cc1OC
inhibition [1]: 15.6% | inhibition [2]: 65.6% (active) | inhibition [3]: 64.7% (active) | inhibition [4]: 51.4% (active)

O=[N+]([O-])c1ccc(-n2cnc3ccccc32)c([N+](=O)[O-])c1
inhibition [1]: 17.6% | inhibition [2]: 54.7% (active) | inhibition [3]: 62.1% (active) | inhibition [4]: 9.79%

O=C(CSc1ccccn1)Nc1nonc1[N+](=O)[O-]
inhibition [1]: 10.8% | inhibition [2]: 16.9% | inhibition [3]: 26.5% | inhibition [4]: -15.1%

CC(=O)Nc1ccc(NC(=O)CSc2nnc(-c3cc4ccccc4o3)n2C)cc1
inhibition [1]: -0.36% | inhibition [2]: 42.7% (active) | inhibition [3]: 43.9% (active) | inhibition [4]: -5.84%

O=C(CSc1nnc(CNC(=O)c2ccccc2F)o1)Nc1ccc2c(c1)OCCO2
inhibition [1]: 10.5% | inhibition [2]: 56.9% (active) | inhibition [3]: 51.6% (active) | inhibition [4]: -7.98%

C/C(=N\N1CCN(c2ccc(Cl)cc2)CC1)c1cccc([N+](=O)[O-])c1
inhibition [1]: 12.5% | inhibition [2]: 15.8% | inhibition [3]: 21.2% | inhibition [4]: 8.61%

Cc1cc2oc(=O)cc(-c3ccccc3)c2c(C)c1-c1ccc(C#N)cc1
inhibition [1]: 4.09% | inhibition [2]: 69% (active) | inhibition [3]: 62.7% (active) | inhibition [4]: 13.8%

C=CC(=O)N1C/C(=C/c2ccc(F)cc2)C(=O)/C(=C\c2ccc(F)cc2)C1
inhibition [1]: 27.1% | inhibition [2]: 80% (active) | inhibition [3]: 86.7% (active) | inhibition [4]: 63% (active)

O=C(CN1C(=O)NC2(CCCC2)C1=O)NCCc1ccc(F)cc1
inhibition [1]: 15.3% | inhibition [2]: 44.2% (active) | inhibition [3]: 40.8% | inhibition [4]: 5.08%

COc1ccc(N2CCN(C(=O)c3ccc(CNS(=O)(=O)c4cccc(OC)c4)cc3)CC2)cc1
inhibition [1]: 9.25% | inhibition [2]: 27.8% | inhibition [3]: 29.5% | inhibition [4]: 6.88%
